Data on 5 compounds can be found in PubChem BioAssay (EPA / NIEHS).

Read-out in assay [1]: Interleukin-8 (IL8), CXCL8 (gene 3576)
Put plainly: BSK_CASM3C_IL8: BioMAP Diversity Plus: CASM3C Assay for Interleukin-8 (IL8) Biomarker Activity (AID 2283042).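 Note: IL-8 protein level quantified by ELISA.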 As to conditions: primary human coronary artery smooth muscle cells; actives raise or lower the signal.

Read-out in assay [2]: Human Leukocyte Antigen - DR isotype (HLADR), HLA-DRA (gene 3122)
The experiment in a line: BSK_CASM3C_HLADR: BioMAP Diversity Plus: CASM3C Assay for Human Leukocyte Antigen - DR isotype (HLADR) Biomarker Activity (AID 2283043).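 Note: cell-surface HLA-DR protein level quantified by ELISA.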 Particulars: primary human coronary artery smooth muscle cells; actives raise or lower the signal.

Read-out in assay [3]: Macrophage colony-stimulating factor (MCSF), CSF1 (gene 1435)
Put plainly: BSK_CASM3C_MCSF: BioMAP Diversity Plus: CASM3C Assay for Macrophage colony-stimulating factor (MCSF) Biomarker Activity (AID 2283044).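 Note: M-CSF protein amount quantified by ELISA after 24 h exposure.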 As to conditions: primary human coronary artery smooth muscle cells; actives raise or lower the signal.

Read-out in assay [4]: Low-density lipoprotein receptor (LDLR), LDLR (gene 3949)
The experiment in a line: BSK_CASM3C_LDLR: BioMAP Diversity Plus: CASM3C Assay for Low-density lipoprotein receptor (LDLR) Biomarker Activity (AID 2283045).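 Note: LDLR protein level on the cell surface quantified by ELISA.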 Particulars: primary human coronary artery smooth muscle cells; actives raise or lower the signal.

Read-out in assay [5]: Monocyte Chemoattractant Protein-1 (MCP1), CCL2 (gene 6347)
The experiment in a line: BSK_CASM3C_MCP1: BioMAP Diversity Plus: CASM3C Assay for Monocyte Chemoattractant Protein-1 (MCP1) Biomarker Activity (AID 2283046). As to conditions: primary human coronary artery smooth muscle cells; actives raise or lower the signal.

A short description of assay [6]: BSK_CASM3C_Proliferation: Cell Proliferation Assessment in the BioMAP Diversity Plus: CASM3C Assay (AID 2283047).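 Note: sulforhodamine B total protein stain as relative cell number at 560 nm; sub-confluent cells exposed 48 h before staining; fitted both ways against DMSO so gain or loss of cell number.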 Particulars: primary human coronary artery smooth muscle cells.
The nature of assay [7]: BSK_CASM3C_SRB: Viability Assessment in the BioMAP Diversity Plus: CASM3C Assay (AID 2283050).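 Note: cells exposed to compound for 24 h.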 Particulars: primary human coronary artery smooth muscle cells.
Read-out in assay [8]: Interferon-gamma inducible Protein 10 (IP10), CXCL10 (gene 3627)
Put plainly: BSK_hDFCGF_IP10: BioMAP Diversity Plus: hDFCGF Assay for Interferon-gamma inducible Protein 10 (IP10) Biomarker Activity (AID 2283053). Particulars: primary human foreskin fibroblasts; actives raise or lower the signal. In a few lines:
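Chemical-treated human skin fibroblasts (primary) were sampled at 24 h for IP-10 by ELISA. Both increases and decreases relative to DMSO were scored.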

Read-out in assay [9]: Interleukin-8 (IL8), CXCL8 (gene 3576)
The experiment in a line: BSK_hDFCGF_IL8: BioMAP Diversity Plus: hDFCGF Assay for Interleukin-8 (IL8) Biomarker Activity (AID 2283058). Particulars: primary human foreskin fibroblasts; actives raise or lower the signal. In a few lines: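 IL-8 levels from compound-treated primary human fibroblasts were read by ELISA at 24 h, with DMSO serving as baseline for bidirectional fitting.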

A short description of assay [10]: BSK_hDFCGF_Proliferation: Cell Proliferation Assessment in the BioMAP Diversity Plus: hDFCGF Assay (AID 2283059).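 Note: curves fitted for both rise and fall of signal versus DMSO baseline.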 Particulars: primary human foreskin fibroblasts. In a few lines:
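Primary human foreskin fibroblasts, sub-confluent; […]; 10% TCA fix, 0.1% SRB stain, A560 total protein. Gain/loss fitted bidirectionally vs DMSO control.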

Read-out in assay [11]: Macrophage colony-stimulating factor (MCSF), CSF1 (gene 1435)
The experiment in a line: BSK_hDFCGF_MCSF: BioMAP Diversity Plus: hDFCGF Assay for Macrophage colony-stimulating factor (MCSF) Biomarker Activity (AID 2283060). As to conditions: AC50: primary human foreskin fibroblasts, actives raise or lower the signal unless noted; outcome: primary human foreskin fibroblasts, actives raise or lower the signal unless noted. The procedure, abridged:
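M-CSF levels, determined by ELISA, are taken at 24 h after dosing human skin fibroblasts. Responses in either direction are fitted with DMSO serving as the baseline.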

Assay [12] can be described thus: BSK_hDFCGF_SRB: Viability Assessment in the BioMAP Diversity Plus: hDFCGF Assay (AID 2283061).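 Note: cells exposed to compound for 24 h before the read.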 Particulars: primary human foreskin fibroblasts. The procedure, abridged: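 Cells were dosed with test chemical, cultured 24 h, fixed with 10% TCA, then stained with 0.1% SRB and read at 560 nm. The fibroblasts were human foreskin primary cells, and DMSO served as baseline.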

Read-out in assay [13]: TIMP metallopeptidase inhibitor 1 (TIMP1), TIMP1 (gene 7076)
The experiment in a line: BSK_hDFCGF_TIMP1: BioMAP Diversity Plus: hDFCGF Assay for TIMP metallopeptidase inhibitor 1 (TIMP1) Biomarker Activity (AID 2283062). Particulars: primary human foreskin fibroblasts; actives raise or lower the signal. In a few lines: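 Fibroblasts from human foreskin are treated with test chemical and harvested at 24 h. TIMP-1 is quantified by ELISA, and gain or loss of signal is scored against DMSO.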

Read-out in assay [14]: Monokine induced gamma interferon (MIG), CXCL9 (gene 4283)
The experiment in a line: BSK_hDFCGF_MIG: BioMAP Diversity Plus: hDFCGF Assay for Monokine induced gamma interferon (MIG) Biomarker Activity (AID 2283063). As to conditions: primary human foreskin fibroblasts; actives raise or lower the signal. In a few lines:
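MIG signal, determined by ELISA, reflects 24 h chemical exposure of human skin primary fibroblasts. DMSO serves as negative control and baseline.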

Read-out in assay [15]: Matrix Metallopeptidase 1 (MMP1), MMP1 (gene 4312)
Put plainly: BSK_hDFCGF_MMP1: BioMAP Diversity Plus: hDFCGF Assay for Matrix Metallopeptidase 1 (MMP1) Biomarker Activity (AID 2283064). As to conditions: primary human foreskin fibroblasts; actives raise or lower the signal. In a few lines: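 MMP1 levels quantified by ELISA 24 h after dosing human dermal fibroblast cultures, with parallel SRB total-protein staining for overt cytotoxicity. Data fitted in both directions against DMSO baseline.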

Read-out in assay [16]: Plasminogen activator inhibitor-1 (PAI1), SERPINE1 (gene 5054)
Put plainly: BSK_hDFCGF_PAI1: BioMAP Diversity Plus: hDFCGF Assay for Plasminogen activator inhibitor-1 (PAI1) Biomarker Activity (AID 2283066). Particulars: primary human foreskin fibroblasts; actives raise or lower the signal. The procedure, abridged:
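Human skin fibroblast cultures receive chemical for 24 h before PAI-1 is measured by ELISA; signal changes are fitted bidirectionally against DMSO-treated wells.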

Read-out in assay [17]: Interferon-gamma inducible Protein 10 (IP10), CXCL10 (gene 3627)
Put plainly: BSK_KF3CT_IP10: BioMAP Diversity Plus: KF3CT Assay for Interferon-gamma inducible Protein 10 (IP10) Biomarker Activity (AID 2283068). As to conditions: primary human keratinocytes with fibroblasts; actives raise or lower the signal. The procedure, abridged: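 In a primary skin co-culture of keratinocytes and fibroblasts, IP-10 is quantified by ELISA at 24 h after dosing. SRB staining of parallel wells monitors overt toxicity. Curves are fitted both directions against DMSO.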

Assay [18] can be described thus: BSK_KF3CT_SRB: Viability Assessment in the BioMAP Diversity Plus: KF3CT Assay (AID 2283069).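 Note: total protein by sulforhodamine B staining as a cytotoxicity measure.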 Particulars: primary human keratinocytes with fibroblasts. The procedure, abridged:
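Cytotoxicity was gauged by SRB staining (0.1% SRB, 10% TCA fixation, 560 nm) of parallel cultures at 24 h. The cells were primary human skin keratinocytes co-cultured with fibroblasts, and activity was fitted in both directions against DMSO.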

Read-out in assay [19]: Interleukin-1 alpha (IL1a), IL1A (gene 3552)
The experiment in a line: BSK_KF3CT_IL1a: BioMAP Diversity Plus: KF3CT Assay for Interleukin-1 alpha (IL1a) Biomarker Activity (AID 2283070). As to conditions: primary human keratinocytes with fibroblasts; actives raise or lower the signal. In a few lines: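 IL-1a was detected by ELISA 24 h after chemical treatment of a co-culture of human skin keratinocytes and foreskin fibroblasts. Gain or loss of signal was fitted against the DMSO baseline.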

Read-out in assay [20]: TIMP metallopeptidase inhibitor 2 (TIMP2), TIMP2 (gene 7077)
The experiment in a line: BSK_KF3CT_TIMP2: BioMAP Diversity Plus: KF3CT Assay for TIMP metallopeptidase inhibitor 2 (TIMP2) Biomarker Activity (AID 2283071). Particulars: primary human keratinocytes with fibroblasts; actives raise or lower the signal. In a few lines:
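Measurements come from ELISA detection of TIMP-2 at 24 hours in a dosed human keratinocyte and foreskin fibroblast co-culture. DMSO serves as negative control and baseline.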

The structures appear in SMILES notation. “And” between values parts separate entries of the source, which are not always exact repeats. Equal values may be shown once. The source made the active and inactive calls. Rule for the calls: active = hit-call score of the fitted dose curve at least 0.9, where 1 is the maximum; inactive = score below 0.9.

In the case of `CCC[Si](OC(C)=O)(OC(C)=O)OC(C)=O`, the outcome in assay [1], in assay [2], in assay [3], in assay [4], in assay [5] and in assay [6] was inactive. For the same compound, the result in assay [7], in [8], in assay [9], in assay [10], in assay [11] and in [12] was inactive. The result in assay [13], in assay [14], in assay [15], in assay [16], in assay [17] and in assay [18] was inactive. Also, the outcome in assay [19] and in assay [20] was inactive.
As for `COc1cc(CNC(=O)CCCC/C=C/C(C)C)ccc1O`, the result in assay [1], in assay [3], in [4], in assay [5], in assay [6] and in assay [7] was inactive. Moreover, the outcome in assay [8], in [9], in assay [11], in assay [12], in [13] and in assay [14] was inactive. Also, the outcome in [15], in assay [16], in assay [17], in assay [18], in [19] and in assay [20] was inactive. Moreover, the AC50 was 16.8 µM (active) and 5.89 µM (active) in assay [2]; 1.26 µM (active) and 1.37 µM (active) in assay [10].
For `COc1ccccc1Oc1c(NS(=O)(=O)c2ccc(C(C)(C)C)cc2)nc(-c2ncccn2)nc1OCCO`, the result in assay [1], in [2], in assay [4], in assay [5], in assay [6] and in assay [7] was inactive. Moreover, the outcome in assay [8], in [9], in assay [11], in [12], in assay [13] and in assay [14] was inactive. The outcome in [15], in assay [16], in assay [17], in assay [18], in assay [19] and in assay [20] was inactive. In addition, the AC50 in assay [3] was 4.05 µM (active) and 5.31 µM (active); in assay [10], 20 µM (active) and 15.3 µM (active).
In the case of `CC(C)C1OCCN1CCOC(=O)NCCCCCCNC(=O)OCCN1CCOC1C(C)C` (stereo not given), the outcome in [1], in assay [2], in [3], in [4], in assay [5] and in [6] was inactive. For the same compound, the outcome in assay [7], in assay [8], in assay [9], in [10], in assay [11] and in assay [12] was inactive. Besides, the result in assay [13], in [14], in assay [15], in [16], in [17] and in assay [18] was inactive. For the same compound, the result in assay [19] and in assay [20] was inactive.
As for `OC(C(F)(F)F)(C(F)(F)F)C(O)(C(F)(F)F)C(F)(F)F`, the result in assay [1], in [4], in assay [5], in [9], in [12] and in assay [13] was inactive. Besides, the result in assay [15] was inactive. The AC50 in [2] is 18.7 µM (active) and 7.57 µM (active); in assay [3] it was 49 µM (active) and 50.5 µM (active); in assay [6], 27.7 µM (active) and 28.9 µM (active); in [7] it was 30 µM (active) and 26.9 µM (active); in assay [8], 20.1 µM (active) and 23.8 µM (active); in assay [10], 15.5 µM (active) and 16.8 µM (active). The half-maximal activity concentration (AC50) in assay [11] was 14.3 µM (active) and 19.2 µM (active); in assay [14], 30 µM (active); in assay [16], 33.1 µM (active) and 33.8 µM (active); in [17] it was 48.7 µM (active) and 47.2 µM (active); in [18], 46.9 µM (active) and 58.2 µM (active); in assay [19] it was 52.7 µM (active) and 54 µM (active). In addition, the AC50 in assay [20] is 50.7 µM (active) and 51.8 µM (active).
